Records with an inconclusive call do not appear. Entries that show only a call come without a potency. The source made the active and inactive calls. Calls follow the shape of the dose curve; as a rule, active = well fitted cell-killing curve with a large enough effect; inconclusive = small, poorly fitted or top-dose-only effect; inactive = no such curve, though single readings can be large or run the other way.
Assay: qHTS of pediatric cancer cell lines to identify multiple opportunities for drug repurposing: Primary screen for LAN-5 cells (AID 1347100)
Settings: LAN-5 neuroblastoma viability, CellTiter-Glo luminescence, 48 h; series mostly up to 46 µM
Excerpt: Drug repurposing or repositioning has been offered as a strategy for drug development in oncology programs. This approach has special potential for childhood cancers and other rare or orphan diseases, where the expected return on new drug development has been a disincentive to pharmaceuticals.
In this project we exploit the poly-pharmacology of drugs to discover new indications via phenotypic screening of a panel of 19 well-characterized cell lines derived from solid tumors seen in children and adolescents. The goal is to identify approved drugs with previously unrecognized anticancer properties that has the potential to reveal new mechanisms and biological processes involved in carcinogenesis or drug resistance. We employed a titration-based paradigm (quantitative high-throughput screening or qHTS), where all compounds were tested at multiple concentrations for their effect on cell viability. Concentration-response curves (CRCs) were derived directly from the primary screen, and both potency and efficacy values were used to identify compounds with robust bioactivity profiles. We screened the NIH Chemical Genomics Center (NCGC) Pharmaceutical Collection (NPC) and Mechanism Interrogation Plate (MIPE) small molecule collections of approved and investigational compounds against these cell lines; and measured metabolically active cells after 48 hours of compound treatment as a proxy for cell viability.
Assay Submitter: Nathalia J. Martinez, National Center for Advancing Translational Sciences, National Institutes of Health, Rockville, MD, USA; email: natalia.martinez@nih.gov
[1] Shen, M et al. Quantitative high-throughput phenotypic screening of pediatric cancer cell lines identifies multiple opportunities for drug repurposing. Oncotarget 2017 Dec 19;9(4):4758-4772. PMID 29435139.
The cells were obtained from University of North Carolina (UNC), Pediatric Preclinical Testing Program (PPT), and Coriell Institute (CI).
qHTS cell viability assay:
Cells were assayed in growth media at a density of 500-1,000 cells/well. Five microliters of cells were dispensed into 1,536-well, white, solid-bottom, TC-treated plates (Greiner Bio One) using a multidrop dispenser and incubated at 37 degrees C, 5% CO2, under a humidified atmosphere for 5 hours. Twenty-three nanoliters of compounds and controls (neutral control DMSO or positive control bortezomib at final concentration of 2.3 µM) were subsequently transferred by Kalypsys pintool. For primary screens, the MIPE collection was tested at 11-point dilutions (final concentrations range from 0.78 nM to 46 µM) and the NPC collection at 8-point dilutions (final concentrations range from 0.59 nM to 46 µM). Compounds tested in follow-up screens were assayed at 11-point dilutions. Cells were incubated for 48 hours, followed by addition of 3 µL of CellTiter-Glo (Promega). After a 15 min incubation at room temperature, samples were analyzed for luminescence intensity using a ViewLux High-throughput CCD imager equipped with clear filters.
Potency is read from the fitted curve at half-maximal effect.

| Structure (SMILES) | Potency |
| --- | --- |
| CCN(CC)Cc1nccn1-c1ccc([N+](=O)[O-])cc1C(=O)c1ccccc1Cl | inactive |
| O=C1CN2CCOC2(c2ccccc2Cl)c2cc(Cl)ccc2N1 (stereo not given) | inactive |
| C=CCOC(Cn1ccnc1)c1ccc(Cl)cc1Cl (stereo not given) | inactive |
| CC(C)[N+](C)(CCC(C(N)=O)(c1ccccc1)c1ccccc1)C(C)C | inactive |
| CCC(=O)OC1(c2ccccc2)CCN(C)CC1 | inactive |
| CCC1(c2cccc(O)c2)CCCCN(C)C1 (stereo not given) | inactive |
| Cc1c(Cl)c(=O)oc2cc(OP(=O)(OCCCl)OCCCl)ccc12 | inactive |
| C[C@]12CC[C@H]3[C@@H](CCC4=CC(=O)CC[C@@H]43)[C@@H]1CC[C@@H]2O | inactive |
| Cc1nnc2n1-c1sc(CCC(=O)N3CCOCC3)cc1C(c1ccccc1Cl)=NC2 | inactive |
| COCC(=O)N(c1c(C)cccc1C)C(C)C(=O)OC (stereo not given) | inactive |
| Cc1cccc(Cc2cnc[nH]2)c1C | inactive |
| C[C@H](N)[C@H](O)c1ccc(O)c(O)c1 | 26600 nM (active) |
| CN(C)C(=S)SSC(=S)N(C)C | 266 nM (active) |
| CC(C)(C)OC(=O)c1ncn2c1[C@@H]1CCCN1C(=O)c1c(Br)cccc1-2 | inactive |
| CC(C)=C[C@@H]1[C@@H](C(=O)OCc2coc(Cc3ccccc3)c2)C1(C)C | inactive |
| Oc1c(Br)cc(Br)cc1Br | inactive |
| CCC(=O)C(CCN(C)C)(c1ccccc1)c1ccccc1 | inactive |
| C=CCN1CC[C@]23CCCC[C@H]2[C@H]1Cc1ccc(O)cc13 | inactive |
| CC1=C2[C@H]3OC(=O)[C@@H](C)[C@@H]3CC[C@@]2(C)C=CC1=O | inactive |
| CCN(CC)CCOC(=O)C(C)(c1ccccc1)c1ccccc1 | inactive |

| Structure (SMILES) | Potency |
| --- | --- |
| Nc1ccccc1C(=O)OCC(O)CO (stereo not given) | inactive |
| COc1cc(N)c(Cl)cc1C(=O)NC1CN2CCC1CC2 (stereo not given) | inactive |
| CCCC[N+]1(C)[C@@H]2CC(OC(=O)[C@H](CO)c3ccccc3)C[C@H]1[C@@H]1O[C@@H]12 (stereo not given in full) | inactive |
| CC[C@]1(O)CC[C@H]2[C@@H]3CCC4=CCCC[C@@H]4[C@H]3CC[C@@]21C | inactive |
| C[N+]1(CCC(C(N)=O)(c2ccccc2)c2ccccc2)CCCCC1 | inactive |
| CC[n+]1c(-c2ccccc2)c2cc(N)ccc2c2ccc(N)cc21 | 944 nM (active) |
| COc1cc(C[C@@H](C)N)c(OC)cc1C | inactive |
| OC(c1ccccc1)(c1ccccc1)C1CCNCC1 | inactive |
| CCS(=O)(=O)C(C)(C)S(=O)(=O)CC | inactive |
| CC[C@H]1C[C@H]2[C@@H]3CCC4=CC(=O)CC[C@@H]4[C@H]3CC[C@]2(C)[C@H]1O | inactive |
| CCNc1nc(Cl)nc(NCC)n1 | inactive |
| CNC(=O)NC(O)C(Cl)(Cl)Cl (stereo not given) | inactive |
| CN1CCC(N(Cc2ccccc2)c2ccccc2)CC1 | inactive |
| CC(Cc1ccccc1)NCCCCl (stereo not given) | inactive |
| CC1Sc2c(C(=O)O)c(=O)c3cc(F)c(N4CCNCC4)cc3n21 (stereo not given) | inactive |
| C#C[C@]1(O)CC[C@H]2[C@@H]3CCC4=CC(=O)CCC4=C3C=C[C@@]21CC | inactive |
| O=C1NCN(c2ccccc2)C12CCN(CCCOc1ccc(F)cc1)CC2 | inactive |
| CC(C)(O)C(Cl)(Cl)Cl | inactive |
| COP(=S)(OC)Oc1ccc(S(N)(=O)=O)cc1 | inactive |
| CCN(Cc1ccc(Cl)nc1)/C(=C/[N+](=O)[O-])NC | inactive |
